Experimental data: PubChem BioAssay (NCI)
Compounds without any hit were thinned out: in the full panel of roughly 79,000, 15% have a hit. Values without a mark were called inactive. Active and inactive are the calls of the source. No stated cut-off is given here; in the data, active means growth inhibition above about 70%; inactive means the rest.

Experiments:
[1] = NCI Yeast Anticancer Drug Screen. Data for the rad50 strain (AID 155);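 further: 0% = growth of vehicle-only cultures of the same strain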; settings: S. cerevisiae rad50 strain growth inhibition, active compounds read high
Summary of the method: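 Inhibition values express reduced yeast growth in compound-treated cultures relative to vehicle-treated controls.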

[2] = NCI Yeast Anticancer Drug Screen. Data for the mec2-1 strain (AID 157); settings: S. cerevisiae mec2-1 strain, active compounds read high
Summary of the method: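 Test agents were screened against the mec2-1 yeast strain, with defined DNA repair or cell cycle alteration. Growth was scored as inhibition against vehicle-only controls.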

[3] = NCI Yeast Anticancer Drug Screen. Data for the sgs1 mgt1 strain (AID 161);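 further: 0% = growth of cultures given vehicle only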; settings: S. cerevisiae sgs1 mgt1 strain, active compounds read high
Summary of the method: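 Test agents were incubated with a DNA-repair-mutant yeast strain. Growth was then read and compared against vehicle-treated controls.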

[4] = NCI Yeast Anticancer Drug Screen. Data for the cln2 rad14 strain (AID 165);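 further: 0% = growth equal to vehicle treated cultures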; settings: S. cerevisiae cln2 rad14 strain, active compounds read high
Summary of the method: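 Growth of compound-exposed yeast (cln2 rad14 genotype) measured and expressed as inhibition relative to vehicle.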

[5] = NCI Yeast Anticancer Drug Screen. Data for the bub3 strain (AID 167); settings: S. cerevisiae bub3 mutant strain, active compounds read high
Summary of the method: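 Steps: expose the mutant yeast strain to compound; grow alongside vehicle-treated cultures; measure growth; express inhibition against the vehicle cultures.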

[6] = NCI Yeast Anticancer Drug Screen. Data for the mlh1 rad18 strain (AID 175); settings: S. cerevisiae mlh1 rad18 strain growth inhibition, active compounds read high
Summary of the method: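 In this whole-cell yeast screen, a strain with altered DNA damage repair is challenged with compound, and its growth is measured against matched vehicle-treated controls.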

[7] = at 5.0 µM (retest, dose inferred, filed as 0.5)
[8] = at 50.0 µM (retest, dose inferred, filed as 5.0)

## Cc1c(Cl)ccc2c1NC(=O)C2(O)CC(=O)c1ccc(Cl)cc1 (stereo not given)
[1]; [7]
  growth inhibition: 13%
[1]; [8]
  growth inhibition: 98% (active)
[1]; at 50.0 µM
  growth inhibition: 99.2% (active)
[2]; [7]
  growth inhibition: 14%
[2]; [8]
  growth inhibition: 99% (active)
[2]; at 50.0 µM
  growth inhibition: 99% (active)
[3]; [7]
  growth inhibition: 31%
[3]; [8]
  growth inhibition: 100% (active)
[3]; at 50.0 µM
  growth inhibition: 99.2% (active)
[4]; [7]
  growth inhibition: 31%
[4]; [8]
  growth inhibition: 98% (active)
[4]; at 50.0 µM
  growth inhibition: 99.3% (active)
[5]; [7]
  growth inhibition: 14%
[5]; [8]
  growth inhibition: 99% (active)
[5]; at 50.0 µM
  growth inhibition: 99.3% (active)
[6]; [7]
  growth inhibition: 13%
[6]; [8]
  growth inhibition: 99% (active)
[6]; at 50.0 µM
  growth inhibition: 99.2% (active)

## Cc1nc2c(cnn2-c2ccccc2)c(=O)o1
[1]; [7]
  growth inhibition: -143%
[1]; [8]
  growth inhibition: -140%
[1]; at 50.0 µM
  growth inhibition: 28.3%
[2]; [7]
  growth inhibition: -52%
[2]; [8]
  growth inhibition: -52%
[2]; at 50.0 µM
  growth inhibition: 2.25%
[3]; [7]
  growth inhibition: -57%
[3]; [8]
  growth inhibition: -62%
[3]; at 50.0 µM
  growth inhibition: -3.15%
[4]; [7]
  growth inhibition: -52%
[4]; [8]
  growth inhibition: -45%
[4]; at 50.0 µM
  growth inhibition: -31.2%
[5]; [7]
  growth inhibition: -65%
[5]; [8]
  growth inhibition: -73%
[5]; at 50.0 µM
  growth inhibition: -0.85%
[6]; [7]
  growth inhibition: -115%
[6]; [8]
  growth inhibition: -108%
[6]; at 50.0 µM
  growth inhibition: 50.6%

## O=C(/C=C/c1cccc2ccccc12)c1cccc([N+](=O)[O-])c1
[1]; [7]
  growth inhibition: 11%
[1]; [8]
  growth inhibition: -10%
[1]; at 50.0 µM
  growth inhibition: 12.3%
[2]; [7]
  growth inhibition: -25%
[2]; [8]
  growth inhibition: -15%
[2]; at 50.0 µM
  growth inhibition: -4.05%
[3]; [7]
  growth inhibition: -2%
[3]; [8]
  growth inhibition: 2%
[3]; at 50.0 µM
  growth inhibition: 14.3%
[4]; [7]
  growth inhibition: 7%
[4]; [8]
  growth inhibition: 5%
[4]; at 50.0 µM
  growth inhibition: 0%
[5]; [7]
  growth inhibition: -8%
[5]; [8]
  growth inhibition: -12%
[5]; at 50.0 µM
  growth inhibition: -5.2%
[6]; [7]
  growth inhibition: -12%
[6]; [8]
  growth inhibition: -51%
[6]; at 50.0 µM
  growth inhibition: -5.35%

## OC1CC2CCC(C1)N2CCCN1c2ccccc2Sc2ccc(Cl)cc21 (stereo not given)
[1]; [7]
  growth inhibition: 12%
[1]; [8]
  growth inhibition: 99% (active)
[1]; at 50.0 µM
  growth inhibition: 99% (active)
[2]; [7]
  growth inhibition: 13%
[2]; [8]
  growth inhibition: 80% (active)
[2]; at 50.0 µM
  growth inhibition: 97.2% (active)
[3]; [7]
  growth inhibition: -4%
[3]; [8]
  growth inhibition: 61%
[3]; at 50.0 µM
  growth inhibition: 99.1% (active)
[4]; [7]
  growth inhibition: -23%
[4]; [8]
  growth inhibition: 74% (active)
[4]; at 50.0 µM
  growth inhibition: 97.5% (active)
[5]; [7]
  growth inhibition: -20%
[5]; [8]
  growth inhibition: 97% (active)
[5]; at 50.0 µM
  growth inhibition: 99.2% (active)
[6]; [7]
  growth inhibition: 10%
[6]; [8]
  growth inhibition: 97% (active)
[6]; at 50.0 µM
  growth inhibition: 94.4% (active)

## NC(N)=Nc1ccc(Cc2ccc(N=C(N)N)cc2)cc1
[1]; [7]
  growth inhibition: 0%
[1]; [8]
  growth inhibition: -3%
[1]; at 50.0 µM
  growth inhibition: -33.2%
[2]; [7]
  growth inhibition: 0%
[2]; [8]
  growth inhibition: -4%
[2]; at 50.0 µM
  growth inhibition: -58%
[3]; [7]
  growth inhibition: 2%
[3]; [8]
  growth inhibition: 0%
[3]; at 50.0 µM
  growth inhibition: -17.9%
[4]; [7]
  growth inhibition: 3%
[4]; [8]
  growth inhibition: 2%
[4]; at 50.0 µM
  growth inhibition: 45%
[5]; [7]
  growth inhibition: 3%
[5]; [8]
  growth inhibition: 2%
[5]; at 50.0 µM
  growth inhibition: -10.2%
[6]; [7]
  growth inhibition: -6%
[6]; [8]
  growth inhibition: -4%
[6]; at 50.0 µM
  growth inhibition: -39%

## COc1ccc(N=N/N=c2\sc3cc(Cl)ccc3n2C)cc1
[1]; [7]
  growth inhibition: 29%
[1]; [8]
  growth inhibition: 57%
[1]; at 50.0 µM
  growth inhibition: 36.9%
[2]; [7]
  growth inhibition: 18%
[2]; [8]
  growth inhibition: 43%
[2]; at 50.0 µM
  growth inhibition: 6.15%
[3]; [7]
  growth inhibition: 21%
[3]; [8]
  growth inhibition: 42%
[3]; at 50.0 µM
  growth inhibition: -30.4%
[4]; [7]
  growth inhibition: 28%
[4]; [8]
  growth inhibition: 56%
[4]; at 50.0 µM
  growth inhibition: 30.4%
[5]; [7]
  growth inhibition: 21%
[5]; [8]
  growth inhibition: 62%
[5]; at 50.0 µM
  growth inhibition: 5%
[6]; [7]
  growth inhibition: 28%
[6]; [8]
  growth inhibition: 63%
[6]; at 50.0 µM
  growth inhibition: 38.2%

## ON=C(CC(O)(C(F)(F)Cl)C(F)(F)Cl)CC(O)(C(F)(F)Cl)C(F)(F)Cl
[1]; [7]
  growth inhibition: 50%
[1]; [8]
  growth inhibition: 99% (active)
[1]; at 50.0 µM
  growth inhibition: 99.7% (active)
[2]; [7]
  growth inhibition: 69%
[2]; [8]
  growth inhibition: 100% (active)
[2]; at 50.0 µM
  growth inhibition: 99.6% (active)
[3]; [7]
  growth inhibition: 37%
[3]; [8]
  growth inhibition: 99% (active)
[3]; at 50.0 µM
  growth inhibition: 99.5% (active)
[4]; [7]
  growth inhibition: 68%
[4]; [8]
  growth inhibition: 99% (active)
[4]; at 50.0 µM
  growth inhibition: 99.5% (active)
[5]; [7]
  growth inhibition: 23%
[5]; [8]
  growth inhibition: 100% (active)
[5]; at 50.0 µM
  growth inhibition: 99.8% (active)
[6]; [7]
  growth inhibition: 62%
[6]; [8]
  growth inhibition: 99% (active)
[6]; at 50.0 µM
  growth inhibition: 99.5% (active)

## CC1CC(=O)OC(C(=O)c2ccccc2)N1c1ccc(C(F)(F)F)cc1N (stereo not given)
[1]; [7]
  growth inhibition: 4%
[1]; [8]
  growth inhibition: 30%
[1]; at 50.0 µM
  growth inhibition: 81.6% (active)
[2]; [7]
  growth inhibition: 11%
[2]; [8]
  growth inhibition: 11%
[2]; at 50.0 µM
  growth inhibition: 65%
[3]; [7]
  growth inhibition: 8%
[3]; [8]
  growth inhibition: 38%
[3]; at 50.0 µM
  growth inhibition: 59.4%
[4]; [7]
  growth inhibition: 0%
[4]; [8]
  growth inhibition: 2%
[4]; at 50.0 µM
  growth inhibition: 56.4%
[5]; [7]
  growth inhibition: 2%
[5]; [8]
  growth inhibition: 10%
[5]; at 50.0 µM
  growth inhibition: 32.2%
[6]; [7]
  growth inhibition: 3%
[6]; [8]
  growth inhibition: 27%
[6]; at 50.0 µM
  growth inhibition: 88.4% (active)

## CC(=O)Oc1cccc2c(OC(C)=O)cccc12
[1]; [7]
  growth inhibition: -8%
[1]; [8]
  growth inhibition: 87% (active)
[1]; at 50.0 µM
  growth inhibition: 69.2%
[2]; [7]
  growth inhibition: -19%
[2]; [8]
  growth inhibition: 91% (active)
[2]; at 50.0 µM
  growth inhibition: 39.8%
[3]; [7]
  growth inhibition: -9%
[3]; [8]
  growth inhibition: 53%
[3]; at 50.0 µM
  growth inhibition: 70.8% (active)
[4]; [7]
  growth inhibition: -8%
[4]; [8]
  growth inhibition: 34%
[4]; at 50.0 µM
  growth inhibition: 26.9%
[5]; [7]
  growth inhibition: -32%
[5]; [8]
  growth inhibition: 92% (active)
[5]; at 50.0 µM
  growth inhibition: 58.2%
[6]; [7]
  growth inhibition: -6%
[6]; [8]
  growth inhibition: 89% (active)
[6]; at 50.0 µM
  growth inhibition: 65.6%

## CC(C)N(CCOc1ccc(/C=C/c2ccccc2)cc1)C(C)C
[1]; [7]
  growth inhibition: 4%
[1]; [8]
  growth inhibition: 1%
[1]; at 50.0 µM
  growth inhibition: 12.1%
[2]; [7]
  growth inhibition: 4%
[2]; [8]
  growth inhibition: 1%
[2]; at 50.0 µM
  growth inhibition: -1.45%
[3]; [7]
  growth inhibition: 8%
[3]; [8]
  growth inhibition: 2%
[3]; at 50.0 µM
  growth inhibition: 55.9%
[4]; [7]
  growth inhibition: 6%
[4]; [8]
  growth inhibition: 2%
[4]; at 50.0 µM
  growth inhibition: 8.5%
[5]; [7]
  growth inhibition: 4%
[5]; [8]
  growth inhibition: -3%
[5]; at 50.0 µM
  growth inhibition: 75.8% (active)
[6]; [7]
  growth inhibition: 6%
[6]; [8]
  growth inhibition: 4%
[6]; at 50.0 µM
  growth inhibition: 9.3%
